GAA850 FXN act = FXN promoter activators, primary screen, cell-based, luciferase luminescence, HEK293 lucGAA850; AID 540364, 2011; hit rate 0.56% among 360,000; HEK293 lucGAA850 FXN promoter luciferase reporter, 24 h; percent of 10 µM SAHA response; activation, % at 6 µM;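 active means activation above the average of all compounds screened plus 3 SD, cutoff fixed separately per campaign, cut at about 7.5% in these data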
MITF act = activators of MITF-driven TRPM1 promoter reporter, primary screen, cell-based, SK-MEL-5, luciferase, single point; hit rate 0.75% among 300,000; SK-MEL-5 TRPM1-promoter luciferase, 24 h; % of positive control, neutral wells = 0; activation, % at 12.5 µM; AID 588334, 2011;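 active means mean activation of at least 80% with every replicate also reaching 80%; inconclusive means mean reaches 80% but some replicate falls short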
esBAF inh = Bmi1 luciferase reporter increase in mESCs, primary screen, esBAF inhibitor project, mouse ES cells, Bmi1 luciferase knock-in, single point | 24 h; 100% = twice the neutral-well signal | reporter increase, % at 12.5 µM | AID 602393, 2012 | hit rate 2% among 350,000; in the data active means activation above about 40%; inconclusive means no clear call, values can overlap the other calls;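 further: a rise in the Bmi1 reporter signal indicates esBAF inhibition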
Wnt bcat act = Wnt/beta-catenin pathway activators, primary screen, cell-based, plate reader, single point | Wnt/beta-catenin reporter cell assay, activator | activation, % at 9.35 µM | hit rate 1.2% among 300,000; in the data active means activation above about 30%, passing the limit was not always enough; inconclusive means no clear call, values can overlap the other calls
GAA30 FXN cntr = GAA30 FXN promoter activators, confirmation, counter-screen for GAA850 frataxin promoter activator project, cell-based, luminescence, HEK293, lucGAA30, triplicate | HEK293 lucGAA30 FXN promoter luciferase, 24 h; DMSO = 0%, 5 µM ipriflavone = 100% | shares compounds with GAA850 FXN act | activation, % at 6 µM | hit rate 66% among 1,900;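 active means mean activation above the mean of solvent-only control wells plus 3 SD, cut at about 22% in these data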;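 further: counterscreen of GAA850 promoter hits where activity marks nonselective or luminescence artifacts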
FXN GAA850 conf = FXN GAA850 promoter activators in reporter cells, confirmation, cell-based, luminescence, HEK293 lucGAA850, triplicate; HEK293 lucGAA850 FXN promoter luciferase reporter, 24 h; 100% = activation by SAHA; shares compounds with GAA850 FXN act; hit rate 86% among 1,900; activation, % at 6 µM;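 active means mean activation above a set limit taken from the primary screen, cut at about 8% in these data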
Of the large screens only hits and unclear results are named; the others gave an inactive call (follow-up assays come after a bar, where shown). An excerpt weighted towards active compounds, which were near 2.8% of everything screened.

O=C([C@@H]1[C@@H](CO)[C@@H]2Cn3c(ccc(-c4ccc(F)cc4)c3=O)[C@H]1N2)N1CCCCC1	none (no result: GAA850 FXN act, MITF act, Wnt bcat act)
CC(C)(C)n1nnnc1C(c1ccc(F)cc1)N(Cc1ccc(F)cc1)Cc1ccco1 (configuration not stated)	GAA850 FXN act 15 (no result: esBAF inh) | GAA30 FXN cntr inactive | FXN GAA850 conf 15
CC1CCCC(C)N1/N=C/c1ccc(O)c(O)c1 (configuration not stated)	none
Cc1ccc(O)c(-n2nc3ccccc3n2)c1	GAA850 FXN act 9.2, MITF act inconclusive, esBAF inh 42.8 | GAA30 FXN cntr 114.1 | FXN GAA850 conf 34.8
O=C(Nc1nnc(C2CCCCC2)s1)c1cccs1	GAA850 FXN act 7.8, esBAF inh 51, Wnt bcat act 58 (no result: MITF act) | GAA30 FXN cntr 95 | FXN GAA850 conf 27
COc1ccc(C(C#N)N2CCC(c3ccccc3)=N2)cc1OC (configuration not stated)	none (no result: esBAF inh)
CC(=O)N1[C@@H]2c3ccc(-c4ccc(F)cc4)c(=O)n3C[C@H]1[C@H](CO)[C@H]2C(=O)N(C)C	none (no result: GAA850 FXN act, MITF act, Wnt bcat act)
Nc1nc(N)nc(-c2cc(F)ccc2O)n1	GAA850 FXN act 11.9 | GAA30 FXN cntr 66.9 | FXN GAA850 conf 41.7
Nc1ccc(Oc2cc(N)cc(Oc3ccccc3)c2)cc1	MITF act 87, Wnt bcat act inconclusive
Cc1ccc(-c2nn(-c3ccccc3)cc2/C=N/NS(=O)(=O)c2ccccc2)cc1	GAA850 FXN act 8.4 (no result: esBAF inh, Wnt bcat act) | GAA30 FXN cntr 80.9 | FXN GAA850 conf 23.3
COc1nc(N(C#N)CC(N)=O)nc(N2CCCC2)n1	GAA850 FXN act 12 (no result: MITF act, Wnt bcat act) | GAA30 FXN cntr inactive | FXN GAA850 conf 18
NNc1ccc(Cl)c(C(=O)O)c1	GAA850 FXN act 8.7 | GAA30 FXN cntr 81 | FXN GAA850 conf 23
O=C(N/N=C/c1cc([N+](=O)[O-])ccc1O)c1ccc(COc2ccc3c(c2)CCC3)o1	none
Cc1ccc(S(=O)(=O)Cn2nnnc2C(C(C)C)N2CCc3ccccc3C2)cc1 (configuration not stated)	GAA850 FXN act 10 (no result: Wnt bcat act) | GAA30 FXN cntr inactive | FXN GAA850 conf 7.7
CO[C@H]1CC[C@H]2CCOc3ccc(C#N)cc3C(=O)N(C)C[C@H](C)C(=O)N(C)C[C@@H]1O2	none (no result: GAA850 FXN act, MITF act, Wnt bcat act)
O=C(NC1CCCCCC1)c1ccc(OCC2CCCO2)cc1 (configuration not stated)	none (no result: esBAF inh)
Cc1cccc(C)c1OCc1cc(C(=O)N2CCN(c3ccccn3)CC2)no1	none
COc1cc(CNc2ccc3[nH]c(=O)[nH]c3c2)ccc1OCc1ccc(C)cc1	GAA850 FXN act 9.0, esBAF inh 54.6, Wnt bcat act 44.2 | GAA30 FXN cntr 74.1 | FXN GAA850 conf 30.0
O=C(c1ccc(-c2ccc(Cl)cc2Cl)o1)N1CCOCC1	GAA850 FXN act 9.1, MITF act 147, esBAF inh 56, Wnt bcat act 54 | GAA30 FXN cntr 114 | FXN GAA850 conf 46
Cc1ccc2nc(/C(C#N)=C\c3ccc(N4CCOCC4)o3)[nH]c2c1	none (no result: esBAF inh, Wnt bcat act)
Cc1ccc(-n2nc3ccc(NC(=O)c4ccco4)cc3n2)cc1	none (no result: esBAF inh, Wnt bcat act)
C[C@H]1CN([C@@H](C)CO)C(=O)Cc2cc(NC(=O)CCN3CCOCC3)ccc2O[C@@H]1CN(C)C(=O)Nc1cccc2ccccc12	none (no result: GAA850 FXN act, MITF act, Wnt bcat act)
C[C@@H]1CCCCO[C@@H](CN(C)C(=O)Cc2ccccc2)[C@H](C)CN([C@H](C)CO)C(=O)c2cc(NC(=O)C3CCCCC3)ccc2O1	none (no result: GAA850 FXN act, MITF act, Wnt bcat act)
CSc1ccc(C2c3[nH]c4ccccc4c3CCN2C(=O)c2ccnn2C)cc1 (configuration not stated)	Wnt bcat act 42 (no result: esBAF inh)
CCCC(=O)N1CCC1(C)C(=O)Nc1ccccc1-c1ccccc1 (configuration not stated)	none (no result: MITF act)
Cc1cc(O)ccc1N/C=C/c1onc(C)c1[N+](=O)[O-]	GAA850 FXN act 9.1, Wnt bcat act 60 (no result: esBAF inh) | GAA30 FXN cntr 122 | FXN GAA850 conf 39
COc1ccc(NC(=O)C2(C)CCN2Cc2ccc(OC)c3ccccc23)cc1OC (configuration not stated)	GAA850 FXN act 7.7 (no result: MITF act) | GAA30 FXN cntr 21.8 | FXN GAA850 conf 12.8

Compound activity from PubChem BioAssay.
